FMDV antiviral: foot and mouth disease virus antiviral activity. AID 1159524. FMDV antiviral cell-based qHTS. actives 1.2% (n = 410,000). Potency, µM (top dose mostly 57.9 µM), for the others: top-dose activity change, negative = inhibition, most hits filed as inhibitors; calls by dose curve; tested in HEK293T cells; also: read-out not given here; potency is read from the fitted curve at half-maximal effect; % is scaled to controls: 0 for no effect and ±100 for the full control effect; nearly all actives have a fitted effect of over 45% in size
Sm TGR inh: blocks Schistosoma mansoni thioredoxin glutathione reductase; Q962Y6; purified TGR, DTNB reduction, TNB absorbance 405 nm; Potency, µM (highest dose often 114 µM), for inactives: top-dose activity change, negative = inhibition, hits mostly inhibitors; actives 3% (n = 360,000); AID 485364; active = well fitted inhibition curve with a large enough effect; inconclusive = small, poorly fitted or top-dose-only effect; inactive = no such curve, though single readings can be large or run the other way; also: potency is read from the fitted curve at half-maximal effect; % is scaled to controls: 0 for no effect and ±100 for the full control effect; nearly all actives have a fitted effect of over 60% in size
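Kinetic colorimetric format: TGR-catalysed, NADPH-driven DTNB reduction monitored via TNB absorbance. Enzyme dispensed at 20 nM; compound exposure 15 min at room temperature before reaction start.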
Shiga inhibitor: Shiga toxin inhibition; actives 9.2% (n = 290,000); Vero cells, Shiga toxin protein synthesis inhibition reporter; inhibition, % at 38.7 µM; in the data active = inhibition mostly above about 28%, no sharp cut-off; inactive = mostly below about 43%; also: 0% is about no effect
CHX counter: affects cycloheximide protein synthesis inhibition readout, counter-screen; cell reporter, cycloheximide protein synthesis inhibition counterscreen; max response, %; actives 12% (n = 300,000); AID 2314; in the data active = max response mostly above about 13%, no sharp cut-off; inactive = mostly below about 14%; also: read at 38.3 µM for the half of the compounds with a filed dose; 0% is about no effect
Numbers without * were called inactive; u = inconclusive; x = not tested or not shown; + = active, no number; [ ] = another dose, or the depositor's remark. Sampled rows, rich in hits. Any-hit rate of the full collection: about 12%.

SMILES | FMDV antiviral | Sm TGR inh | Shiga inhibitor | CHX counter
C/C(=N\NC(=O)c1nc2ccccn2c1C)c1cccc([N+](=O)[O-])c1 | u | -1% | -1 | 12
Oc1ccc(/C=N/Nc2nc(-c3ccc(Cl)cc3)cc(C(F)(F)F)n2)cc1 | 25µM* | 3% | 1 | 11
CC(NC(=O)Cn1ccc2cc(S(=O)(=O)N3CCCCCC3)ccc21)c1ccccc1 (centres undefined) | -4% | 2% | x | x
CCN(C=NC1=NN(c2cccc(C(F)(F)F)c2)CC1)CC | 43% | -24% | 66 | 37*
COc1ccc(NC(=O)c2noc(C(C)C)c2[N+](=O)[O-])cc1 | 18% | u | 50* | 37*
COc1cc(/C=C2\CC/C(=C\c3cc(OC)c(O)c(OC)c3)C2=O)cc(OC)c1O | 22µM* | 28µM* | -11 | 1
COc1ccc(C2=NS(=O)(=O)N(C)C(C(=O)Nc3ccc4c(c3)OCO4)=C2)cc1OC | u | -3% | 11 | 20*
Cc1nc(NC(=O)CCl)sc1C(=O)N(C)C | u | 16µM* | 23 | -3
Cc1nc(C(C)NC(=O)c2cc(COc3ccc(F)c(F)c3)on2)cs1 (centres undefined) | 21% | -11% | 9 | 18*
C/C(CC(=O)NC12CC3CC(CC(C3)C1)C2)=N\NC(=O)c1ccc(F)cc1 | -9% | 1% | 34 | 13
O=C(NC12CC3CC(CC(C3)C1)C2)c1ccc(-c2cccc(Cl)c2)o1 | 29% | u | 83* | 35*
CCOc1ccc(NC(=S)c2ccc3ccccc3n2)cc1 | -4% | -9% | 38* | 24*
COc1cccc(/C=N/Nc2nnc3c(n2)[nH]c2ccccc23)c1OC | 23% | -1% | 50* | 36*
COCCNC(=O)c1cnn2c1NC(c1ccco1)CC2C(F)(F)F (centres undefined) | 1% | -8% | 7 | -1
O=C1NC(=S)N/C1=C/c1cccn1-c1ccc([N+](=O)[O-])cc1 | -9% | -19% | -8 | -1
CCCCn1c(O)c(C(CC)=Nc2ccc(OC)cc2OC)c(=O)[nH]c1=O | 18µM* | -15% | -18 | -3
Cc1ccc(-c2[nH]c3ccccc3c2C(C[N+](=O)[O-])c2ccco2)cc1 (centres undefined) | -29% | 79µM* | 25 | 20*
COc1ccc(S(=O)(=O)CC(=O)c2cc(C)c(O)c(C)c2)cc1 | -5% | 28µM* | 7 | 1
Cc1oc2ncn(CC(C)C)c(=O)c2c1C(=O)NCCc1ccc(Cl)cc1 | -4% | 9% | x | x
Cc1ccc(CNc2ccc(N3CCOCC3)c(Cl)c2)cc1 | 11% | -14% | 30* | 22*
CC(=O)CCc1ccc(OCCCOc2cccc3cccnc23)cc1 | -1% | 4% | 46* | 29*
CCOC(=O)c1c(S(=O)(=O)N2CCCC(C(=O)Nc3cccc(C#N)c3)C2)c(C)n(C)c1C (centres undefined) | 11% | -2% | x | x
COc1ccc(Nc2cc(Cl)nc(N)n2)cc1 | 14% | 2% | 36 | 29*
CCCCCc1ccc(-c2ccc(Br)cc2)nc1 | 27% | -3% | x | x
O=C(c1ccc2c(Cl)c3c(nc2c1)CCCC3)N1CCC(N2CCCCC2)CC1 | 0% | -12% | -15 | -4
SMILES | FMDV antiviral | Sm TGR inh | Shiga inhibitor | CHX counter
O=C(Nc1ccc(-c2cnco2)cc1)c1ccccc1 | 39% | -2% | 93* | 47*
C[C@@]12C(C[C@H](O)[C@@]34C[C@@H](CCC13)[C@@H](CO)C4=O)[C@](C)(C(=O)O)CC[C@@H]2O (some centres undefined) | -22% | x | x | x
CCOc1ccc2oc(C(=O)NC(C)(C)CC)c(C)c2c1 | 27% | 1% | 67* | 48*
O=C(NCCc1ccccc1)c1cccc(Br)c1 | 49% | 6% | 79* | 39*
CCCn1c(NC(=O)c2ccc(C)cc2)nc2ccccc21 | 8% | 5% | 42* | 17*
CC(=O)C1=C(O)C(=O)N(c2ccc(Br)cn2)C1c1ccc(F)cc1 (centres undefined) | -16% | x | 75* | 38*
Fc1cccc2sc(Nc3nc4c(F)cccc4s3)nc12 | 14% | -3% | 38* | 63*
Cc1ccc(/C=C2/NC(=O)N(c3ccccc3)C2=O)o1 | 22% | 32µM* | 90* | 32*
Cc1ccc(NC(=O)c2oc3ccccc3c2NC(=O)C23CC4CC(CC(C4)C2)C3)cc1 | 6% | -2% | x | x
CC1C(NC(=O)/C(=N/OC(C)(C)C(=O)O)c2csc(N)n2)C(=O)N1S(=O)(=O)O (centres undefined) | -6% | x | x | x
COc1cccc(CNc2nc3cc(-c4cccc(OC)c4)sc3c(=O)n2C)c1 | -21% | x | x | x
O=c1[nH]c(CN(CCc2ccccc2)S(=O)(=O)c2ccc(Cl)cc2)nc2ccccc12 | -17% | 1% | + | 21*
C[C@@H]1CN(Cc2ccc3c(c2)CN(Cc2cccc4c2OCO4)CCO3)C[C@H](C)O1 | -4% | x | x | x
CCOc1ccc(-n2ccnc2SCC(=O)Nc2nc3ccc(C)cc3s2)cc1 | -20% | 1% | x | x
Cc1ccc2c(c1)c1nc3ccccc3nc1n2CCN1CCOCC1 | 5% | 5% | 6 | 11*
CC(=O)N(C)c1ccc(N=Nc2c(C)[nH]n(-c3ccccc3)c2=O)cc1 | u | -2% | -9 | -1
CCn1nnc(NC(=O)c2ccc(-c3ccc(Cl)cc3)o2)n1 | 21% | 22µM* | 35* | 36*
Cn1nccc1C(=O)OCC(=O)Nc1nc(-c2ccccc2)cs1 | -8% | -11% | 54 | 24*
CCC(=O)OCc1cnc(C)c2oc(=O)c(C(=O)Nc3ccccc3C(F)(F)F)cc12 | -16% | 5% | x | x
CCOc1ccc(Nc2cc(C)nc3nncn23)cc1 | 4% | 0% | x | x
O=C(CCc1nnc(Cc2cccc(C(F)(F)F)c2)o1)NCC(F)(F)F | 0% | 1%[57.1 µM] | 16 | 1
CCOc1ccccc1NC(=O)CSc1nnc(-c2cccnc2)o1 | -19% | -12% | x | x
COc1ccc(-c2noc(-c3ccc(NCCc4ccccc4)c([N+](=O)[O-])c3)n2)cc1 | -6% | 2% | x | x
CN(C)/C=C/C(=O)c1ccc(S(=O)(=O)c2ccccc2)cc1 | 2% | -15% | 34 | 10
Cc1ccc(C)c(N2CCN(C(=O)c3ccc(Cn4c(=S)[nH]c5ccc(N6CCOCC6)cc5c4=O)cc3)CC2)c1 | 45% | -23% | 34 | 24
SMILES | FMDV antiviral | Sm TGR inh | Shiga inhibitor | CHX counter
O=C(c1cc(C(F)(F)F)cc(C(F)(F)F)c1)N1CCC[C@@]2(CCN(Cc3nccs3)C2)C1 | -15% | x | x | x
O=C(c1ccc(CS(=O)(=O)c2ccc(Br)cc2)o1)N1CCC2(CC1)OCCO2 | 9% | 35µM* | -16 | -2
Cc1ccccc1CNC(=O)CCCn1c(=O)c2cccn2c2cccnc21 | -2% | -2% | x | x
CC(C)Oc1ccc(CNC(=O)c2ccc(CN3CC(=O)N4CCCCC4C3=O)cc2)cc1 (centres undefined) | -15% | 1% | x | x
C=CCNC(=O)c1ccc2nc(-c3ccccc3)c(-c3ccccc3)nc2c1 | -25% | -8% | 16 | -5
CC(C)(C)C(=O)NCC12C=CC(O1)C1C(=O)N(c3ccccc3)C(=O)C12 (centres undefined) | 4% | 1.6µM* | 7 | -1
Cc1ccc2nc(-c3cccc(-c4cccc(Cl)c4)c3)c(NCc3ccccc3)n2c1 | 35µM* | 3% | x | x
CC(C)(C)NC(=O)C1CCN(c2nc3ccccc3nc2C(F)(F)F)CC1 | -5% | 5% | x | x
CC(=O)N1N=C(c2ccc(C)cc2)OC1c1ccc(C(C)C)cc1 (centres undefined) | 31% | 17% | 164* | 38*
Cc1ccc2cc3cc(C(=O)NCCCN4CCCCCC4)oc3nc2c1 | -12% | 32µM* | 1 | 15
COc1ccc(CCNC(=O)C(=O)NCC2OCCN2S(=O)(=O)c2ccc3c(c2)OCCO3)cc1 (centres undefined) | -15% | -2% | 11 | 34*
